The panel holds about 83,000 compounds, 20% with a hit somewhere; the sample as a whole holds those more often.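 How to read the values: 0–100, growth inhibition (40 = 60% inhibited); 0, no net growth; -100 to 0, cell death (-40 = 40% of starting cells died; -100 = all dead).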 Activity calls are given as the source filed them. Rule for the calls: active = growth percent below 10; inactive = the rest.
Columns and labels:
Test in all cases: NCI-60 one-dose screen, 48 h (100 = growth as untreated, 0 = no growth, -100 = all killed)
Settings in all cases: 10 µM unless noted
BT-549 breast = system: BT-549 breast
MDA-MB-435 melanoma = system: MDA-MB-435 melanoma
SW-620 colon = system: SW-620 colon
MCF7 breast = system: MCF7 breast
HCT-116 colon = system: HCT-116 colon
HCC-2998 colon = system: HCC-2998 colon
KM12 colon = system: KM12 colon

Measured: growth

CN(C)CCN1C(=O)c2cccc3c(N)ccc(c23)C1=O
inactive: BT-549 breast 89.9% | MDA-MB-435 melanoma 39.6% | SW-620 colon 26.6% | HCT-116 colon 15.9% | HCC-2998 colon 48.1% | KM12 colon 28.1%
active: MCF7 breast -11.3%

N#Cc1nnn(-c2ccc(S(N)(=O)=O)cc2)c1NCC(=O)c1ccccc1
inactive: BT-549 breast 98% | MDA-MB-435 melanoma 91.8% | SW-620 colon 97.2% | MCF7 breast 93.3% | HCT-116 colon 95% | HCC-2998 colon 112% | KM12 colon 99.4%

Cc1cc(C)nc(SC2=C(Nc3ccc(O)cc3)C(=O)N(Cc3ccccc3)C2=O)n1
inactive: BT-549 breast 63.9% [40 µM] | MDA-MB-435 melanoma 80.1% [40 µM] | SW-620 colon 113% [40 µM] | MCF7 breast 77.1% [40 µM] | HCT-116 colon 95.4% [40 µM] | KM12 colon 103% [40 µM]

CN1CCN=C1c1ccc(NC(=O)c2ccc(C(=O)Nc3ccc(C4=NCCN4C)cc3)cc2)cc1
inactive: BT-549 breast 97.5% | MDA-MB-435 melanoma 108% | SW-620 colon 102% | MCF7 breast 76.5% | HCT-116 colon 91.1% | HCC-2998 colon 112% | KM12 colon 98.7%

COc1ccc(-c2cc(NC(=O)Nc3ccc4ncsc4c3)no2)cc1
inactive: BT-549 breast 106% | MDA-MB-435 melanoma 105% | SW-620 colon 105% | HCT-116 colon 102% | HCC-2998 colon 103% | KM12 colon 100%

CCOc1ccc(C(C)=O)cc1NC(=O)c1cccc(-c2nnn(CC)n2)c1
active: MDA-MB-435 melanoma -47.6%
inactive: BT-549 breast 58.5% | SW-620 colon 31.2% | MCF7 breast 32.5% | HCT-116 colon 19.3% | KM12 colon 23.8%

CC[C@@H](C(=O)[C@@H](C)[C@@H](O)[C@H](C)[C@@H]1O[C@@H]([C@@H](CC)C(=O)O)CC[C@@H]1C)[C@H]1OC2(C=C[C@@H](O)[C@]3(CC[C@@](C)([C@H]4CC[C@](O)(CC)[C@H](C)O4)O3)O2)[C@H](C)C[C@@H]1C (stereo partly specified)
inactive: SW-620 colon 16.2% | HCT-116 colon 12% | HCC-2998 colon 10.7% | KM12 colon 12.2%
active: BT-549 breast -12.3% | MDA-MB-435 melanoma -76.2%

FC(F)(F)Oc1ccc2nc3nc4ccc[nH]c4cc3c2c1
inactive: BT-549 breast 84.4% | MDA-MB-435 melanoma 89.2% | SW-620 colon 86.8% | MCF7 breast 16.8% | HCT-116 colon 81.4% | HCC-2998 colon 96.8% | KM12 colon 72.8%

O=C(Nc1cccc2[nH]c(C(F)(F)F)nc12)c1ccc(-n2cnnn2)cc1
inactive: BT-549 breast 63% | MDA-MB-435 melanoma 105% | SW-620 colon 104% | MCF7 breast 96.2% | HCT-116 colon 96% | HCC-2998 colon 116% | KM12 colon 72.7%

O=C(Nc1ccccc1Cl)c1ccc(NC2=C(Cl)C(=O)N(C3CCCCC3)C2=O)cc1
inactive: BT-549 breast 60.5% [30 µM] | MDA-MB-435 melanoma 49.6% [30 µM] | SW-620 colon 56.7% [30 µM] | MCF7 breast 34.7% [30 µM] | HCT-116 colon 111% [30 µM] | KM12 colon 64.9% [30 µM]

O=C1NC(=O)C(c2ccc(Cl)cc2Cl)N1 (stereo unspecified)
inactive: BT-549 breast 122% | MDA-MB-435 melanoma 113% | SW-620 colon 106% | MCF7 breast 101% | HCT-116 colon 103% | KM12 colon 104%

CN(C)c1ccc(N=Nc2ccccn2)c(O)c1
inactive: BT-549 breast 37% | MDA-MB-435 melanoma 33.1% | SW-620 colon 26.5% | HCT-116 colon 24.7% | HCC-2998 colon 33.6% | KM12 colon 24.5%

COc1cc2c(cc1O)CC[C@@H]1[C@@H]2CC[C@]2(C)[C@@H](NCCN(C)C)CC[C@@H]12
active: BT-549 breast -84.3% | MDA-MB-435 melanoma -78.9% | SW-620 colon -80.4% | MCF7 breast -75.8% | HCT-116 colon -90.6% | KM12 colon -82.4%

CCn1c(Cc2ccccc2Nc2c(Cl)cccc2Cl)nnc1SCC(=O)NN1C(=O)/C(=C/c2cc(OC)c(O)c(OC)c2)SC1=S
active: MDA-MB-435 melanoma -46.5%
inactive: BT-549 breast 50% | SW-620 colon 21.2% | MCF7 breast 16.9% | HCT-116 colon 11.5% | HCC-2998 colon 56.9% | KM12 colon 18%

COc1cc(-c2nc3ccccc3[nH]2)ccc1OCC(=O)N=Nc1c(O)[nH]c2ccc(Cl)cc12
active: BT-549 breast 9.87% | MDA-MB-435 melanoma -71.1% | SW-620 colon -67.8% | MCF7 breast -76.9% | HCT-116 colon -83.6% | HCC-2998 colon -62.9% | KM12 colon -87.2%

C#CCOc1ccc2ncnc(Nc3cccc(CNC(=O)CCl)c3)c2c1
inactive: MDA-MB-435 melanoma 49.6% [8.25 µM] | SW-620 colon 30.4% [8.25 µM] | MCF7 breast 30.4% [8.25 µM] | HCT-116 colon 26% [8.25 µM] | HCC-2998 colon 99% [8.25 µM] | KM12 colon 63.2% [8.25 µM]

O=C(CCCCC(=O)N/N=C\c1ccccc1O)N/N=C\c1ccccc1O
inactive: BT-549 breast 38.4% | SW-620 colon 34.2% | MCF7 breast 27.5% | HCT-116 colon 25.5% | HCC-2998 colon 21.4% | KM12 colon 33.6%

NC(=NC1C2CC3CC(C2)CC1C3)Nc1ccc(I)cc1 (stereo unspecified)
inactive: BT-549 breast 53.7% | MDA-MB-435 melanoma 30.7% | SW-620 colon 20.9% | KM12 colon 45.9%
active: MCF7 breast 9.29% | HCT-116 colon 8.08%

O=S(=O)(Nc1ccc(OC(F)F)cc1)c1ccc(-c2cnc(C3CC3)o2)cc1
inactive: BT-549 breast 63.4% | SW-620 colon 35.2% | MCF7 breast 39.1% | HCT-116 colon 65.4% | HCC-2998 colon 80.5% | KM12 colon 74.1%
active: MDA-MB-435 melanoma 8.1%

Nc1n[nH]c2cc(F)c([C@@H]3Nc4ccc5[nH]ncc5c4[C@H]4C5CCC(C5)[C@@H]34)cc12 (stereo partly specified)
inactive: SW-620 colon 21.7% | MCF7 breast 16.3% | HCC-2998 colon 15.9%
active: BT-549 breast -7.74% | MDA-MB-435 melanoma -15.3% | HCT-116 colon -29.3% | KM12 colon 1.62%

CC1C(/C=N/Nc2ccccc2)C(C#N)(C#N)C1(C#N)C#N (stereo unspecified)
inactive: BT-549 breast 77.4% | MDA-MB-435 melanoma 62.5% | SW-620 colon 60.2% | MCF7 breast 82.4% | HCT-116 colon 67.3% | HCC-2998 colon 86% | KM12 colon 62.5%
